High-throughput results deposited in PubChem BioAssay by National Center for Advancing Translational Sciences (NCATS).
Only some compounds are listed: those with a hit (about 5.5% of all), similar ones and a draw of the others.
Sfp PPTase inh: qHTS Assay for Inhibitors of Bacillus subtilis Sfp phosphopantetheinyl transferase (PPTase); 4'-phosphopantetheinyl transferase ffp (Bacillus subtilis), Q9F4F7; Biochemical Sfp PPTase activity, qHTS; Potency, µM, without a hit: largest response in the series, negative = inhibition, hits mostly inhibitors; 3.5% of 310,000 active; AID 1490, 2009;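 note: the enzyme is Sfp with the accession as filed and its product quenches rhodamine fluorescence; potency is the fitted concentration of half-maximal effect; 0% = enzyme reaction without inhibitor and -100% = no enzyme wells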
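Buffer: 50 mM Hepes-Na pH 7.6, 10 mM MgCl2, 0.01% Nonidet P-40, 0.01% BSA. Enzyme 15 nM, pre-exposed to compound 15 min; substrates then added and fluorescence change tracked over 30 min.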
ELG1 DNA repair: qHTS screen for small molecules that inhibit ELG1-dependent DNA repair in human embryonic kidney (HEK293T) cells expressing luciferase-tagged ELG1; Potency, µM (top dose mostly 46.1 µM), without a hit: at the highest dose activity change, negative = inhibition, hits mostly inhibitors; 2.3% of 330,000 active; HEK293T ELG1-luciferase reporter, luminescence, 16 h; DNA damage induced by 5-fluorouridine; note: potency is the fitted concentration of half-maximal effect; nearly all actives have a fitted effect of over 55% in size
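Step one: seed 2,000 cells per well. Step two: pin-transfer compound or DMSO alongside 5-fluorouridine. Step three: incubate 16 hr, 37 °C, 5% CO2. Step four: add ONE-Glo, wait 30 min, read luminescence.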
Coupling enz: qHTS Assay for Inhibitors of Fructose-1,6-bisphosphate Aldolase from Giardia Lamblia: Coupling assay counterscreen; coupling enzyme system counterscreen, AmpLite Red fluorescence; activity change, negative = inhibition, % at 58.2 µM, hits read low; 0.67% of 290,000 active; AID 2472, 2010; in the data active = activity change below about -30%
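Activity here indicates interference with the coupling reaction, not aldolase inhibition. Compounds at 57.5 uM final met coupling enzymes for 10 min at RT; substrate and AmpLite Red detection followed, with a 525/598 nm fluorescence read after 20 min.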
Giardia kill: Small Molecules that selectively kill Giardia lamblia: qHTS. 0.15% of 340,000 active. activity change, % at 7.66 µM, hits read low. Giardia lamblia trophozoite viability; in the data active = activity change below about -80%; inconclusive = between about -30% and that limit;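 note: parasites exposed to compound for two days anaerobically before the ATP read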
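Killing of trophozoites was scored by loss of ATP luminescence after a 48 hrs anaerobic exposure to compounds at 37 deg C, using 100 cells per well.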
* = called active by the depositor; ? = inconclusive; · = no result shown. Unless noted, calls come from the whole dose curve; as a rule, active = well fitted curve in the direction sought with a large enough effect; inconclusive = small, poorly fitted or top-dose-only effect, or another doubt; inactive = no such curve, though single readings can be large; an effect the other way counts as inactive or inconclusive. Unless noted, % is set by controls: 0 for no effect and ±100 for the full control effect.

SMILES	Sfp PPTase inh	ELG1 DNA repair	Coupling enz	Giardia kill
O=[N+]([O-])c1cccc(C2=N[C@@H](Cc3ccccc3)CO2)c1	-20%	·	0	·
COc1ccc(Nc2nc(-c3ccccc3)nc3ccccc23)cc1S(=O)(=O)N1CCOCC1	9%	8.2µM*	-5	-6
COc1ccc(-c2cc(C(F)(F)F)n3nc(C(=O)N4CCOCC4)nc3n2)cc1	15%	0%	2	-6
c1ccc2c(c1)NCCS2	89µM*	?	-7	8
O=C(Cc1cc(=O)oc2cc(O)ccc12)NC(Cc1ccc(Cl)cc1)C(=O)O (configuration not stated)	3%	1%	1	1
FC(F)(F)c1ccc(C2NCCc3sccc32)cc1 (configuration not stated)	-26%	16%	0	13
N#Cc1c(-c2ccco2)cc(-c2ccc(F)cc2)nc1N	28µM*	-12%	-6	-9
O=[N+]([O-])c1ccc(-c2nc(C(Cl)Cl)c3ccccc3n2)cc1	1%	5.2µM*	0	-91*
O=c1cc(-c2ccc(O)cc2)oc2ccccc12	6%	?	0	-17
O=C(/C=C/c1cccs1)Nc1nc(-c2ccccc2)cs1	15%	?	-4	-20
CN(C(=O)c1cc2nc(-c3ccco3)cc(C(F)(F)F)n2n1)C1CCCCC1	50µM*	?	-5	-4
CCN(CC)S(=O)(=O)c1ccc2oc(SCC(=O)NC3CC3)nc2c1	40µM*	?	·	22
Nc1c(C(=O)O)sc2nc(-c3ccccc3)cc(-c3ccc(Cl)cc3)c12	-21%	?	15	-8
COc1ccc(CCNc2nc(C)cc(=O)[nH]2)cc1OC	·	·	·	14
CN1C(=O)C(O)(CC(=O)/C=C/c2ccco2)c2cc(Br)ccc21 (configuration not stated)	45µM*	6%	0	-23
CC(=O)c1c(C)[nH]c(C(=O)OCC(=O)Nc2ccc(Cl)c(S(=O)(=O)N(C)C)c2)c1C	3%	12µM*	2	10
CC(=O)Nc1ccc(/C=N/Nc2nc3ccccc3s2)cc1	-8%	?	-1	7
c1ccc2c(C3=NNC(=NC4CC4)SC3)c[nH]c2c1	?	?	5	31
O=C(CNS(=O)(=O)c1ccc(Br)cc1)N1CCN(Cc2ccccc2)CC1	6%	-7%	·	5
O=C(N/N=C/c1cccn1-c1ccc([N+](=O)[O-])cc1)C(O)c1ccccc1 (configuration not stated)	18µM*	1%	4	-13
CSc1nnnc2ccccc12	·	·	·	4
COc1cccc(CN2CC(C(=O)N3CCOCC3)CCC2=O)c1 (configuration not stated)	15%	?	0	-24
COc1cccc(-c2nc(CS(=O)(=O)CC(=O)Nc3cc(F)ccc3F)c(C)o2)c1	3%	18µM*	·	-5
O=C(Nc1cccc(Br)c1)c1ccc(Cl)c(S(=O)(=O)N2CCOCC2)c1	7%	16µM*	2	7
CCOc1ccc(CCNC(=O)c2sc3nc4n(c(=O)c3c2C)CCC4)cc1OCC	16%	6.5µM*	·	7
SMILES	Sfp PPTase inh	ELG1 DNA repair	Coupling enz	Giardia kill
c1ccc2[nH]ccc2c1	17%	·	·	·
COc1ccccc1OCCn1cc(/C=N/NC(=O)c2ccncc2)c2ccccc21	14%	-27%	-3	11
CCCN(C(=O)CSc1ccccc1C(=O)O)C1CCS(=O)(=O)C1 (configuration not stated)	·	?	·	15
CC(=O)N1CCN(C(=O)c2ccccc2NS(=O)(=O)c2ccc(F)cc2)CC1	·	13%	·	-3
O=C(CCS(=O)(=O)Cc1ccccc1)Nc1ncc([N+](=O)[O-])s1	9%	0%	3	?
COc1cc(/C=N/n2nnnc2Nc2ccccc2)cc(OC)c1OC	13%	23µM*	1	-2
Oc1ccc(N2CCN(c3ncnc4sc(-c5ccccc5)cc34)CC2)cc1	20µM*	?	1	-12
COc1ccccc1N(CC(=O)NCc1ccco1)S(=O)(=O)c1ccc(C)cc1	56µM*	-1%	-2	21
CCOc1ccc(C(=O)Nc2cc(C)ccn2)cc1	4%	?	-1	-88*
N=c1c2c(-c3ccccc3)c(-c3ccccc3)n(Cc3ccco3)c2ncn1Cc1ccccc1	22µM*	?	4	-1
